An excerpt weighted towards active compounds, which were near 7.9% of everything screened.
LASV entry inh = inhibitors of Lassa virus binding or cell entry. Lassa virus pseudotype entry inhibition, cell reporter. 1.2% of 300,000 active. Potency, µM (titrated, usually from 37.9 µM), for the others: at the top dose activity change, negative = inhibition, hits mostly inhibitors; calls by dose curve; tested in HEK293 cells; note: potency is the fitted concentration of half-maximal effect; nearly all actives have a fitted effect of over 50% in size
FMDV inh = foot and mouth disease virus antiviral activity. FMDV antiviral cell-based qHTS. Potency, µM (titrated, usually from 57.9 µM), without a hit: at the top dose activity change, negative = inhibition, usual class: inhibitors. 1.2% of 410,000 active. AID 1159524; calls by dose curve; tested in HEK293T cells; note: read-out not given here; potency is the fitted concentration of half-maximal effect; nearly all actives have a fitted effect of over 45% in size
HCV inh = HCV inhibition | 3.4% of 340,000 active | Potency, µM (titrated, usually from 41.8 µM), for inactives: top-dose activity change, negative = inhibition, most hits filed as inhibitors | AID 651820 | Huh7.5.1 HCVcc-Cre infection, luciferase reporter, 44 h; active = well fitted inhibition curve with a large enough effect; inconclusive = small, poorly fitted or top-dose-only effect, or another doubt; inactive = no such curve, though single readings can be large or run the other way; note: potency is the fitted concentration of half-maximal effect
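Cells (1,000/well) were plated 4 h before compound, then infected with HCVcc-Cre virus (~0.5 moi). After 44 h further culture, infection was read as luciferase luminescence following a 15 min substrate incubation at room temperature.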
HCMV antiviral = inhibitors of human cytomegalovirus. HFF cells, HCMV-luciferase reporter, 72 h; active compounds read low. activity change, negative = inhibition, % at 57.5 µM. 4.5% of 410,000 active; in the data active = activity change below about -60%; inconclusive = no clear call, values can overlap the other calls; inactive = above about -39%
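Two-dose cell screen: HFF monolayers treated with compounds and infected with luciferase-expressing HCMV at 1 PFU/cell, 72 h at 37C, then lysed for luciferase measurement.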
MARV entry inh = Marburg virus entry inhibition; Marburg virus pseudotyped entry inhibition, cell reporter; 1.8% of 300,000 active; Potency, µM (doses to about 37.8 µM), for inactives: at the top dose activity change, negative = inhibition, hits mostly inhibitors; AID 540276; calls by dose curve; tested in HEK293 cells; note: potency is the fitted concentration of half-maximal effect
Numbers without * were called inactive; [ ] = dose if it differs, or a comment. % is set by controls: 0 for no effect and ±100 for the full control effect.

Results for CCN(CC)CCCOc1ccc(Cl)c(Cl)c1 ?
LASV entry inh: -20%; FMDV inh: -14%; HCV inh: inconclusive; HCMV antiviral: 8; MARV entry inh: inconclusive

How did COC(=O)c1cc2c(-c3ccccc3)cc3ccccn3c-2c1C(=O)OC do in these assays?
LASV entry inh: inconclusive; FMDV inh: inconclusive; HCV inh: 1.8µM*; HCMV antiviral: -4; MARV entry inh: inconclusive

What do the screens show for `CC1CC(C)CN(S(=O)(=O)c2ccc(C(=O)N(c3ccccn3)C3CCCCC3)cc2)C1` (stereo not drawn)?
LASV entry inh: inconclusive; FMDV inh: -19%; HCV inh: -5%; HCMV antiviral: -23; MARV entry inh: inconclusive

How did Cc1cc(C(=O)CC#N)c(C)n1-c1ccc(OC(F)F)cc1 do in these assays?
LASV entry inh: -10%; FMDV inh: inconclusive; HCV inh: inconclusive; HCMV antiviral: -35; MARV entry inh: -18%

Results for CCCn1c(NC(=O)c2ccc(Cl)c(S(=O)(=O)N3CCCC3)c2)nc2ccccc21 ?
LASV entry inh: inconclusive; FMDV inh: inconclusive; HCV inh: 2.5µM*; HCMV antiviral: -63*; MARV entry inh: inconclusive

What do the screens show for `CCCCC(=O)NC(c1ccccc1Cl)c1c(O)ccc2ccccc12` (stereo not drawn)?
LASV entry inh: -40%; FMDV inh: inconclusive; HCV inh: -4%; HCMV antiviral: inconclusive; MARV entry inh: -40%

What do the screens show for `CCC[C@H]1[C@@H](NS(=O)(=O)c2ccc(OC)cc2)CC[C@@]23CCCN2C(=O)CCC[C@@H]13`?
HCMV antiviral: -25

What do the screens show for `CC1(C)CCC(=O)N2CC[C@H]3C[C@H](OC(=O)Nc4ccc(Br)cc4)C[C@@H]1[C@H]32`?
FMDV inh: 13%; HCV inh: 20%; HCMV antiviral: -101*

How did CCOC(=O)C1=C(COC(=O)Cc2ccc(Cl)cc2)NC(=O)NC1C (stereo not drawn) do in these assays?
FMDV inh: -20%; HCV inh: 8%; HCMV antiviral: -73*

Results for O=C(N/N=C/c1ccc(-c2cccc(C(F)(F)F)c2)o1)c1ccccc1Br ?
LASV entry inh: inconclusive; HCV inh: inconclusive; HCMV antiviral: -62*; MARV entry inh: 5%

What do the screens show for `COc1cc([C@H]2C(C(=O)c3cccs3)=C(O)C(=O)N2c2cc(C)on2)ccc1O`?
MARV entry inh: 11%[46.1 µM]

What do the screens show for `CCOC(=O)COc1coc(CN2CCN(c3ccccc3)CC2)cc1=O`?
LASV entry inh: 21%[46.1 µM]; FMDV inh: -3%; HCV inh: 17%; HCMV antiviral: -61*; MARV entry inh: 0%[46.1 µM]

How did COc1ccc([C@]23Cc4cc(C#N)ccc4[C@H](O2)c2c(cc(-c4ccccc4)oc2=O)O3)cc1 do in these assays?
MARV entry inh: 7%[14.2 µM]

How did CCN(CC)S(=O)(=O)c1ccc(N2CCN(CCOc3ccc(OC)cc3)CC2)nc1 do in these assays?
LASV entry inh: -20%[46.1 µM]; FMDV inh: 9%; HCV inh: inconclusive; HCMV antiviral: -77*; MARV entry inh: 11µM*

How did COc1ccc(OC)c(-c2csc(N(Cc3ccco3)C(=O)c3cccs3)n2)c1 do in these assays?
LASV entry inh: 6%; FMDV inh: -22%; HCV inh: 13µM*; HCMV antiviral: -8; MARV entry inh: inconclusive

Results for Cc1[nH]c2ccc(C(=O)Nc3ccncc3)cc2c1C ?
FMDV inh: -22%; HCV inh: 11µM*; HCMV antiviral: -63*

What do the screens show for `Cc1ccc(C(=O)N2N=C(c3ccc(Br)cc3)CC2c2ccccc2O)cc1` (stereo not drawn)?
LASV entry inh: 13µM*; FMDV inh: 23%; HCV inh: inconclusive; HCMV antiviral: -62*; MARV entry inh: -29%

How did CCc1ccccc1NC(=O)c1cc(S(=O)(=O)N2CCc3ccccc32)cn1C do in these assays?
FMDV inh: inconclusive; HCV inh: 5%; HCMV antiviral: 4

What do the screens show for `CCOc1ccc(C(=O)Nc2ccc(N3CCN(C(=O)c4ccco4)CC3)cc2)cc1Br`?
LASV entry inh: inconclusive; FMDV inh: inconclusive; HCV inh: inconclusive; HCMV antiviral: -34; MARV entry inh: inconclusive

What do the screens show for `COc1ccc(-c2nn(-c3ccccc3)cc2C(=O)n2nnc3ccccc32)cc1`?
LASV entry inh: 5%; FMDV inh: 20µM*; HCV inh: -2%; HCMV antiviral: 77; MARV entry inh: 8%

What do the screens show for `CC1CCN(CCCOc2ccc(Br)cc2Cl)CC1`?
LASV entry inh: inconclusive; FMDV inh: 11%; HCV inh: -21%; HCMV antiviral: 28; MARV entry inh: inconclusive

Results for CC[C@]12c3[nH]c4cc(-c5ccco5)ccc4c3CCN1C(=O)[C@@H](CC(=O)NC/C=C(\C)CCC=C(C)C)C[C@@H]2C(=O)N1CCN(C(=O)c2ccco2)CC1 ?
FMDV inh: inconclusive; HCV inh: 13µM*; MARV entry inh: -3%

What do the screens show for `COc1cc(-c2nnc(SCc3c(F)cccc3Cl)o2)cc(OC)c1OC`?
LASV entry inh: inconclusive; FMDV inh: -11%; HCV inh: 35µM*; MARV entry inh: -20%

How did CC(C)C(=O)N1CCN(c2ccc(NC(=O)c3cccs3)cc2)CC1 do in these assays?
LASV entry inh: -1%; FMDV inh: -20%; HCV inh: -1%; HCMV antiviral: 54; MARV entry inh: -2%[46.1 µM]

Results for Nc1cccc2c1C(=O)N(C(=O)/C=C/c1ccc(F)cc1)C2=O ?
LASV entry inh: 11µM*; FMDV inh: 40µM*; HCV inh: -29%; HCMV antiviral: -5; MARV entry inh: 3.2µM*

What do the screens show for `COc1ccc(Nc2oc(-c3ccc(COc4ccccc4C)o3)nc2C#N)cc1`?
LASV entry inh: -4%[46.1 µM]; FMDV inh: inconclusive; HCMV antiviral: -7; MARV entry inh: -21%[46.1 µM]

How did O=[N+]([O-])c1ccc(-c2cnc(SCc3ccccc3Cl)[nH]2)cc1 do in these assays?
LASV entry inh: -4%; FMDV inh: inconclusive; HCV inh: inconclusive; HCMV antiviral: 20; MARV entry inh: -13%

What do the screens show for `C[N+](C)(C)CCCN(Cc1ccc2c(c1)OCO2)C(=O)NC1CCCCC1`?
FMDV inh: -7%; HCV inh: 3.2µM*; HCMV antiviral: 22

Results for Cn1c(-c2ccccc2)cnc1SCC(=O)N1CCCCC1 ?
LASV entry inh: 3.5µM*; FMDV inh: 16µM*; HCV inh: 7%; HCMV antiviral: -1; MARV entry inh: inconclusive

Results for CCN(CC)C(=O)[C@H]1C[C@H](CC(=O)NCCCn2ccnc2)C(=O)N2CCc3c([nH]c4cc(CCC(=O)N(C)C)ccc34)[C@]12C ?
FMDV inh: -19%; HCV inh: 0%; HCMV antiviral: 19

How did O=C(Nc1cccc(-c2nc3ccccc3s2)c1)c1cc(-n2cnnc2)ccc1Cl do in these assays?
FMDV inh: 2%; HCV inh: 13µM*

Results for C[C@H](CO)N1C[C@H](C)[C@@H](CN(C)S(=O)(=O)c2cccs2)Oc2ccc(NC(=O)Nc3ccccc3)cc2C1=O ?
FMDV inh: -20%; HCV inh: -12%; HCMV antiviral: -65*

Results for CC1CCc2c(sc(NC(=O)c3cccs3)c2C(=O)O)C1 (stereo not drawn) ?
FMDV inh: 23%; HCV inh: inconclusive; HCMV antiviral: -79*
